# Source: PubChem BioAssay (National Center for Advancing Translational Sciences (NCATS))
# Pol beta inh: DNA polymerase beta (human) inhibition; Pol beta primer extension/strand displacement, fluorescence kinetic; Potency, µM (top dose mostly 114 µM), most hits filed as inhibitors; hit rate 1.3% among 340,000; AID 485314
#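 Curves were derived by four-parameter Hill fits of normalized qHTS data. The kinetic fluorescent primer-extension read was taken at 0 and 10 min after 50 nM substrate, following a 15 min room-temperature preincubation of 10 nM enzyme with compounds.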
# WRN helicase inh-1: WRN helicase (human) inhibition | Potency, µM (highest dose often 114 µM), hits mostly inhibitors | WRN helicase unwinding, fluorescent forked duplex, kinetic | hit rate 0.46% among 360,000 | AID 651768; also: nearly all actives have a fitted effect of over 55% in size
#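 Kinetic fluorescence helicase assay: unwinding of a quenched forked DNA duplex (100 nM final) with 2 mM ATP final raises red fluorescence (525/598 nm). Compounds sat 15 min at room temperature with 20 nM WRN beforehand.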
# PI5P4K alpha inh: PI5P4K alpha (human) kinase inhibition; P48426; PI5P4Kalpha enzyme, ADP-Glo luminescence, 60 min; hits give low values; max response, %; hit rate 1.2% among 330,000; AID 652105; active = max response of -50% or lower; inconclusive = between -30% and -50%; inactive = -30% or higher; also: value at the top dose of about 77 µM
#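 Reactions run in 0.038 M HEPES pH 7.4, 0.28 mM EGTA, 0.1% CHAPS and 5% DMSO, with PI5P4Kalpha, substrate, compound and 5 microM ATP final, one hour at room temperature. Readout is ADP-Glo luminescence.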
# Pol kappa inh-1: DNA polymerase kappa (human) inhibition; purified Pol kappa, fluorescent DNA synthesis assay, 10 min; Potency, µM (series often up to 107 µM), actives largely listed as inhibitors; hit rate 0.53% among 400,000; AID 588579
# Target sequence (Q9UBT6 whole entry, looked up): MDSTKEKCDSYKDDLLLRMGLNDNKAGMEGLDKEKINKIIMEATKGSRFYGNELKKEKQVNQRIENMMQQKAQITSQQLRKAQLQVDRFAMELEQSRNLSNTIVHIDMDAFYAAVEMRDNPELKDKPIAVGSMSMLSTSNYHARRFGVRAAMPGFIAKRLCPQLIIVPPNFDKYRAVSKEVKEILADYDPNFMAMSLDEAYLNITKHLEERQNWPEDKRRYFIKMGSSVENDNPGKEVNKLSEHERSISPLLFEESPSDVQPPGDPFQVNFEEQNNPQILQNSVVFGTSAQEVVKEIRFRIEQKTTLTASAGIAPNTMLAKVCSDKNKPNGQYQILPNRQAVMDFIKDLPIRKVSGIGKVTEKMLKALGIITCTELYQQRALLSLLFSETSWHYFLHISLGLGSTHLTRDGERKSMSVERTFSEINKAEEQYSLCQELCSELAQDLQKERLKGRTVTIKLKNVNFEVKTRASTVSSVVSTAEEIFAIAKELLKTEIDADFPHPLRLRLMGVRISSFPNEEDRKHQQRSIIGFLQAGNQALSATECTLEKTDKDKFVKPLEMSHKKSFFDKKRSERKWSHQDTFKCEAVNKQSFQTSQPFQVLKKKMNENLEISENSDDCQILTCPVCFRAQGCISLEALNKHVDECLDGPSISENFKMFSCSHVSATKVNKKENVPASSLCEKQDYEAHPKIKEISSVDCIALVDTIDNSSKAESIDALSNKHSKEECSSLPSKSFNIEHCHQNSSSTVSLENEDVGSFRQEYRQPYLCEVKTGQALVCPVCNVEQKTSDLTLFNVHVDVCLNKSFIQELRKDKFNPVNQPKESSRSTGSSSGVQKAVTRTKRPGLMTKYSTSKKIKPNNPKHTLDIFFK
#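 Readout: fluorescence, taken kinetically at 0 and 10 min. Conditions: 10 nM Pol kappa, 15 min RT compound preincubation, 50 nM substrate final. Controls: enzyme-free buffer wells.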
# Pol eta inh-1: blocks human DNA polymerase eta activity | recombinant Pol eta, fluorescent DNA replication assay | Potency, µM (highest dose often 114 µM), most hits filed as inhibitors | hit rate 1.2% among 390,000 | AID 588591
#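 Pol eta (10 nM) was preincubated with compounds for 15 min at room temperature, after which fluorescent replication substrate (50 nM final) was added to start the reaction. Fluorescence was read kinetically at 0 and 10 min.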
# POLI inh: inhibitors of human DNA polymerase iota; Q9UNA4; Pol iota fluorescent replication assay, 10 min; Potency, µM (titrated, usually from 115 µM), hits mostly inhibitors; hit rate 1% among 390,000
#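 Pol iota at 10 nM preincubated 15 min with compounds at room temperature; reaction started with fluorescent substrate, 50 nM final. Fluorescence read kinetically at 0 and 10 min; buffer-only wells as negative control.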
# TbPGK inh: blocks T. brucei phosphoglycerate kinase | TbPGK coupled GAPDH assay, Kinase-Glo luminescence | hit rate 79% among 500 | AID 686980 | shares compounds with Pol kappa inh-1 | Potency, µM (top dose mostly 57.5 µM), usual class: inhibitors; also: nearly all actives have a fitted effect of over 65% in size
# Pol iota confirm: Confirm cherry-picked inhibitors of human polymerase iota | Pol iota primer extension, TAMRA/BHQ fluorescence | shares compounds with Pol kappa inh-1 | hit rate 77% among 1,500 | Potency, µM, hits mostly inhibitors
# Pol kappa inh-2: confirmation of human DNA polymerase kappa inhibitors. shares compounds with Pol eta inh-1. purified Pol-kappa, fluorescent strand-displacement substrate. Potency, µM, hits mostly inhibitors. hit rate 76% among 920
# Pol eta inh-2: Pol eta (human) inhibition, cherry-pick confirmation. shares compounds with Pol eta inh-1. Pol eta primer extension, TAMRA/BHQ fluorescence, 10 min. Potency, µM, usual class: inhibitors. hit rate 64% among 2,600. AID 720502
# WRN helicase inh-2: confirmation of human WRN helicase inhibitors. shares compounds with WRN helicase inh-1. WRN helicase DNA unwinding, fluorescence kinetic. hit rate 63% among 610. Potency, µM (doses to about 57.1 µM), actives largely listed as inhibitors. AID 720497; also: nearly all actives have a fitted effect of over 65% in size
# TO DNA binding: counter-screen for WRN helicase inhibitors: DNA binding; shares compounds with WRN helicase inh-1; thiazole orange DNA binding displacement, fluorescence; Potency, µM (titrated, usually from 57.1 µM), hits mostly inhibitors; hit rate 10% among 610;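 also: drop in dye fluorescence marks compound binding to DNA; nearly all actives have a fitted effect of over 60% in size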
# BLM counter: counter-screen for WRN helicase inhibitors: human BLM helicase inhibition; shares compounds with WRN helicase inh-1; Recombinant BLM helicase DNA unwinding, red fluorescence; Potency, µM (titrated, usually from 57.1 µM), hits mostly inhibitors; hit rate 60% among 610; AID 720503; also: nearly all actives have a fitted effect of over 60% in size
# ADP-Glo counter: ADP-Glo luciferase interference, PI5P4K counter-screen | Potency, µM (highest dose often 76.9 µM), actives largely listed as inhibitors | shares compounds with PI5P4K alpha inh | 1,100 tested, under 10 active | ADP-Glo detection counter-screen, luciferase luminescence, no enzyme | AID 743285
# A number is an active result; i = inactive; ? = inconclusive; nt = no result given; [ ] = remark or other dose. Rows were chosen to be rich in hits. Some 2.8% of all compounds tested hit in one or more screens of this group. Unless noted, calls follow the shape of the dose curve; as a rule, active = well fitted curve in the direction sought with a large enough effect; inconclusive = small, poorly fitted or top-dose-only effect, or another doubt; inactive = no such curve, though single readings can be large; an effect the other way counts as inactive or inconclusive.
SMILES,Pol beta inh,WRN helicase inh-1,PI5P4K alpha inh,Pol kappa inh-1,Pol eta inh-1,POLI inh,Pol iota confirm,Pol kappa inh-2,Pol eta inh-2,WRN helicase inh-2,TO DNA binding,BLM counter,others
COCCCNC(=O)/C(C#N)=C/c1ccc(OCC(=O)O)c(OC)c1,3.55µM,?,?,22.4µM,2.51µM,10µM,18.9,nt,26.9,19.2µM,?,5.41µM,
Cc1nn(-c2ccc(N3CCCC3)nn2)c(C)c1CCC(=O)N1CCN(c2ccccc2F)CC1,i,nt,nt,i,i,i,nt,nt,nt,nt,nt,nt,
Nc1ccc2nc(-c3cccc(-c4nc5ccc(N)cc5[nH]4)n3)[nH]c2c1,25µM,20µM,?,56µM,20µM,14µM,17,27,19,5.4µM,17µM,4.8µM,
O=c1c(-c2ccc([N+](=O)[O-])cc2)coc2c(O)c(O)ccc12,?,22µM,i,7.1µM,3.2µM,8.9µM,nt,nt,8.5,4.8µM,i,4.3µM,TbPGK inh=2.6µM
O=C(COc1ccccc1C(=O)N/N=C\c1ccc(O)c(O)c1)N/N=C/c1ccc(O)c(O)c1,0.282µM,0.267µM,-73.0,0.708µM,i,i,0.423,nt,0.338,0.271µM,19.2µM,0.121µM,TbPGK inh=0.291µM
CCC[N+](C)(C)c1ccc(/C=C/c2ccncc2)cc1,nt,nt,nt,i,nt,?,nt,nt,nt,nt,nt,nt,
CN1C(=CC=C2C=C(I)C(=O)C(I)=C2)C(C)(C)c2ccccc21,?,4.7µM,i,?,?,3.5µM,34,75,48,27µM,i,19µM,
O=C(CSc1nc2c(cnn2-c2cccc(Cl)c2)c(=O)[nH]1)NCC1CCCO1 (stereo unspecified),nt,i,nt,i,i,i,nt,nt,nt,nt,nt,nt,ADP-Glo counter=i
O=C(NN=C1C2CC3CC1CC(Cl)(C3)C2)c1ccccn1,i,i,i,i,i,i,nt,nt,nt,nt,nt,nt,
COCCCNC(=O)c1ccc2c(=O)n(CC3CCCO3)c(=S)[nH]c2c1 (stereo unspecified),i,i,i,i,i,i,nt,nt,nt,nt,nt,nt,ADP-Glo counter=i
O=C(NCc1ccco1)/C(=C/c1ccco1)NC(=O)c1ccc(Br)o1,i,i[11.6 µM],i,i,?,?,nt,nt,nt,nt,nt,nt,
Cc1ccc(OCC(=O)c2c(N)n(C)c(=O)n(C)c2=O)c([N+](=O)[O-])n1,nt,44.7µM,-50.2,35.5µM,11.2µM,10µM,33.6,10.6,30.1,17.1µM,i,4.82µM,
CC1=NN(c2ccccc2)C(=O)C1/C=C1\NC(=S)NC1=O (stereo unspecified),i,28µM,-74,25µM,3.2µM,?,47,7.5,24,8.6µM,i,17µM,
Cc1ccc(S(=O)(=O)c2cc3c(=O)n4ccccc4nc3n(CC3CCCO3)c2=N)cc1C (stereo unspecified),i,i,i,i,i,i,nt,nt,nt,nt,nt,nt,
COc1ccc(N2Cc3cccc(C(=O)N4CCN(C(=O)c5ccco5)CC4)c3C2=O)cc1,10µM,50µM,-84,?,5.6µM,?,38,42,60,nt,nt,nt,ADP-Glo counter=i
O=C(O)CSc1cc(C(=O)c2ccccc2O)cn2c(=O)c3c4c(sc3nc12)CCCC4,?,45µM,?,45µM,?,?,27,nt,?,9.6µM,?,3.4µM,
CCCCn1nc(NC(=O)c2cccc(Cl)c2)c2cc3cccc(C)c3nc21,i,nt,nt,i,nt,i,nt,nt,nt,nt,nt,nt,
Cc1ccc(CCNC(=O)C(CC(C)C)NS(=O)(=O)c2ccc3c(c2)oc(=O)n3C)cc1 (stereo unspecified),i,nt,nt,i,i,i,nt,nt,nt,nt,nt,nt,
CCOc1ccc2nc(SCC(=O)NCc3ccc(OC)c(OC)c3)[nH]c2c1,i,i,i,i,i,i,nt,nt,nt,nt,nt,nt,
COc1ccccc1S(=O)(=O)CC(O)COc1ccc(C#N)cc1 (stereo unspecified),i,i,i,i,i,i,nt,nt,nt,nt,nt,nt,
